Reference: PubChem BioAssay
The source made the active and inactive calls.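 The calls were made as follows, unless noted: active = NADPH fluorescence slope more negative than the mean of all samples by about 3 SD, 99.7% confidence; inactive = the rest.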

Tests used:
[1] = inhibitors of TNFa-induced NFkB p65 translocation, primary screen, imaging, HUVEC, MLSMR starter and 10KST1 sets (AID 438;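 active = inhibition above 20% together with a positive visual image hit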;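 also: compound added about 3h40 before a 20 min TNFalpha stimulation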;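 as to inhibition: signal is the nuclear over cytoplasmic p65 intensity ratio per well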); conditions: HUVEC TNFa-induced p65 nuclear translocation; cell count: measured here: nuclei count (cytotoxicity indicator), at 2.08 µM; inhibition: at 2 µM, stronger effect = higher value, 0% TNFa-plus-vehicle, 100% no-TNFa wells
[2] = reduction of polyQ htt aggregates in cells – imaging, exon1htt(103Q)mCFP cells, high-content imaging, primary screen (AID 483;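 active = visual image review flags a hit and inhibition of aggregation exceeds 20%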;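 also: compound exposure lasted 3 days before fixation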;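 as to nuclei count: percent of the per-plate median nuclei count of sample wells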); conditions: exon1htt(103Q)mCFP cell line, aggregate imaging, at 2 µM; inhibition of aggregation: stronger effect = higher value; nuclei count: measured here: cell count, toxicity
[3] = endothelial E-selectin expression blockers – imaging, HUVEC, immunofluorescence, MLSMR starter and 10KST1 sets, primary screen (AID 487;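 active = visually confirmed hit in the image check and inhibition above 20%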;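 as to inhibition: signal is fraction of cell area covered by stained E-selectin grains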;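 as to nuclei count: 100% = median nuclei count of all wells on the same plate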); conditions: HUVEC TNFalpha-induced E-selectin immunofluorescence imaging, at 2 µM; inhibition: stronger effect = higher value; nuclei count: measured here: cell number, toxicity
[4] = molecular target: Voltage-gated potassium channel subunit beta-2 (Rattus norvegicus) (UniProt P62483); experiment: inhibitors of rat Kvbeta2 reductase activity – biochemical, NADPH fluorescence, primary screen (AID 622;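 active = fluorescence slope higher than the sample average by over 3 SD, cut at about -0.22 in these data, passing the limit was not always enough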;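 also: slope of raw intensity against log time taken from 70 to 1610 s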); conditions: recombinant KvBeta, 4-cyanobenzaldehyde reduction, at 10 µM, stronger effect = higher value
[5] = molecular target: Voltage-gated potassium channel subunit beta-2 (Rattus norvegicus) (UniProt P62483); experiment: enhancers of rat Kvbeta2 NADPH turnover – biochemical, NADPH fluorescence, primary screen (AID 623); conditions: Recombinant KvBeta, NADPH fluorescence decrease slope, 10 min; at 10 µM; stronger effect = lower value;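 also: fluorescence intensity change per second fitted from 20 to 320 s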
[6] = molecular target: Alpha-2C adrenergic receptor (Homo sapiens) (UniProt P18825); experiment: compounds altering alpha2C-coupled GIRK flux – cell-based, HEK293 alpha2C/GIRK1/2, thallium flux, primary screen (AID 624;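 active = fluorescence slope after compound addition differing from the mean of all screened samples at 99.7% confidence, in either direction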;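 also: slope of fluorescence ratio to pre-addition baseline per second over 15 to 24 s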); conditions: thallium flux BTC fluorescence, at 10 µM, actives lie on both sides
[7] = blockers of RIG-like receptor reporter activation – cell-based, Sendai virus stimulus, luciferase, 10K MLSCN set, TLR/RLR signaling modifier project, primary screen (AID 602276;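 active = inhibition at or above 50% at 10 µM; inactive = inhibition below 50%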;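 also: firefly luciferase from ISG56 promoter only with Renilla not read in this screen; 0% = Sendai virus plus DMSO and 100% = medium plus DMSO without virus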); conditions: HEK293 RL24 IRF3 luciferase reporter, at 10 µM, stronger effect = higher value
[8] = TLR3 IRF3 reporter activation blockers – cell-based, poly I:C stimulus, luciferase, 10K MLSCN set, primary screen (AID 602277;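 active = inhibition of the reporter signal at or above 50%; inactive = inhibition below 50%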); conditions: HEK293-TLR3 RL24 IRF3 luciferase reporter, at 10 µM, stronger effect = higher value

Alpha-2C adrenergic receptor (Homo sapiens), sequence (P18825 whole entry, looked up): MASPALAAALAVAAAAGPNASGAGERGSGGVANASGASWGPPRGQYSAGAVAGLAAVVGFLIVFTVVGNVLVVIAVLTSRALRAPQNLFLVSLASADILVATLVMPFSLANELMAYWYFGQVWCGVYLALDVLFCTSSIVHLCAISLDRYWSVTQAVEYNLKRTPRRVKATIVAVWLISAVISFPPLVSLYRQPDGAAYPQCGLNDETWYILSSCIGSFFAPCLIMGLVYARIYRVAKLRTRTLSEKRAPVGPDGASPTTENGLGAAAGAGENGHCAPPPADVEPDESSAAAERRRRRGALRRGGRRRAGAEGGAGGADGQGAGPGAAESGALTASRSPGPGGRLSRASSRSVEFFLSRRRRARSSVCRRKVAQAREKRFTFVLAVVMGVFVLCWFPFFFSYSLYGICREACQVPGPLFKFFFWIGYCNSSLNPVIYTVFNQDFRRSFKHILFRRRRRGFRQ
Voltage-gated potassium channel subunit beta-2 (Rattus norvegicus), sequence (P62483 whole entry, looked up): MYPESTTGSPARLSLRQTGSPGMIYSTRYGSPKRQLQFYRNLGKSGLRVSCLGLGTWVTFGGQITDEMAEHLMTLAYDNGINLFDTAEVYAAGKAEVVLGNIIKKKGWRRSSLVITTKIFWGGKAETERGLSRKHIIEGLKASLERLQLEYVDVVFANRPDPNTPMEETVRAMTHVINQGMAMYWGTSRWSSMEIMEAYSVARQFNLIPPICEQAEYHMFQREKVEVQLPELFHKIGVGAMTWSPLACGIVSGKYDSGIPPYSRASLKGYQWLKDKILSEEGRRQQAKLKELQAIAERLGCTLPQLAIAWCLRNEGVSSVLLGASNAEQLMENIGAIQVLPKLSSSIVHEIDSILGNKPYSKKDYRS

Row | SMILES | cell count [1] | inhibition [1] | inhibition of aggregation [2] | nuclei count [2] [%] | inhibition [3] | nuclei count [3] [%] | fluorescence slope [4] | NADPH fluorescence slope [5] | slope [6] | inhibition [7] | inhibition [8]
1 | CC(C)OCCCNC(=O)c1cc2c(s1)CS(=O)(=O)C2 | 215 | 1.9% (inactive) | 7.5% (inactive) | 80.8 | 25.9% (inactive) | 103 | -0.352 (inactive) | -5.6e-05 (inactive) | 0.0057 (inactive) | 5.68% (inactive) | 5.21% (inactive)
2 | COc1ccc(N2CCN(Cc3nc4c(c(=O)n(C)c(=O)n4C)n3Cc3ccccc3C)CC2)cc1 | 719 | -14% (inactive) | 5.8% (inactive) | 100 | -7.8% (inactive) | 129 | -0.428 (inactive) | -2.3e-05 (inactive) | 0.00487 (inactive) | 14.4% (inactive) | 39.9% (inactive)
3 | CSCCC(NS(=O)(=O)c1ccc2c(c1)oc(=O)n2C)C(=O)NC1CCCCC1 (stereo not drawn) | 627 | -6% (inactive) | 7.8% (inactive) | 93 | -35.6% (inactive) | 106 | -0.584 (inactive) | -3.7e-05 (inactive) | 0.00669 (inactive) | 11.8% (inactive) | 25.6% (inactive)
4 | COc1ccccc1C(=O)N1CCN(C(=O)c2ccncc2)CC1 | 252 | 7.8% (inactive) | -2.8% (inactive) | 92.4 | 12.3% (inactive) | 76.2 | -0.515 (inactive) | -1.9e-05 (inactive) | 0.00571 (inactive) | 8.46% (inactive) | 6.89% (inactive)
5 | Cc1cc(Nc2ccc(N3CCC(C)CC3)cc2)n2ncnc2n1 | 426 | -2.4% (inactive) | 6% (inactive) | 103 | -18.3% (inactive) | 115 | -0.602 (inactive) | 7e-05 (inactive) | 0.00396 (inactive) | -6.44% (inactive) | -3.16% (inactive)
6 | CC(C)OC(=O)CSc1nnc(-c2ccc(C(C)(C)C)cc2)n1N | 396 | -2.3% (inactive) | 4.2% (inactive) | 80.6 | -158% (inactive) | 210 | -0.469 (inactive) | -3.9e-05 (inactive) | 0.00343 (inactive) | 1.32% (inactive) | 14% (inactive)
7 | CCSc1nnc(NC(=O)c2csc(C)c2)s1 | 366 | 4.2% (inactive) | 12.8% (inactive) | 101 | -18.6% (inactive) | 104 | -0.592 (inactive) | -1.3e-05 (inactive) | 0.00352 (inactive) | -36.6% (inactive) | -89.7% (inactive)
8 | COCCn1c(-c2ccco2)nc2nc3ccccc3nc21 | 237 | 1.6% (inactive) | 23.4% (inactive) | 69.1 | -4.2% (inactive) | 98.9 | -0.255 (inactive) | -2.3e-05 (inactive) | 0.00377 (inactive) | -0.433% (inactive) | -3.38% (inactive)
9 | CC(=NCC1CCNCC1)C1=C(O)CC(C)(C)CC1=O | 663 | -11% (inactive) | -14.1% (inactive) | 113 | 12.1% (inactive) | 132 | -0.499 (inactive) | 4e-06 (inactive) | 0.00593 (inactive) | 4.83% (inactive) | 23.6% (inactive)
10 | Cn1c2ccc(F)cc2c2ncn(CCN3CCOCC3)c(=O)c21 | 719 | -8.9% (inactive) | -7.4% (inactive) | 81.6 | -39.1% (inactive) | 109 | -0.424 (inactive) | -1.5e-05 (inactive) | 0.00608 (inactive) | -47.2% (inactive) | 99.1% (active)
11 | O=C(CSc1nnc(-c2c[nH]c3ccccc23)o1)N(Cc1ccccc1)c1ccc(F)cc1 | 295 | -6.1% (inactive) | 1% (inactive) | 95.3 | -20.3% (inactive) | 119 | -0.6 (inactive) | -2.1e-05 (inactive) | 0.00713 (inactive) | -15.4% (inactive) | -35.1% (inactive)
12 | O=C(c1ccc2c(c1)OCCO2)C1CCN(C(=O)c2ccc(F)cc2)CC1 | 326 | -10% (inactive) | -12% (inactive) | 110 | -77.5% (inactive) | 126 | -0.514 (inactive) | -4.4e-05 (inactive) | 0.00672 (inactive) | 7.11% (inactive) | -2.46% (inactive)
13 | CCOC(=O)c1cc2cc(F)ccc2nc1C | 646 | 4.9% (inactive) | 13.9% (inactive) | 106 | -7% (inactive) | 118 | -0.612 (inactive) | -2.7e-05 (inactive) | 0.00327 (inactive) | -17.9% (inactive) | -45.1% (inactive)
14 | Cc1noc(C)c1COc1cccc(C(=O)Nc2ccc(C#N)cc2)c1 | 422 | 0.4% (inactive) | 3.1% (inactive) | 94.2 | -15.6% (inactive) | 106 | -0.455 (inactive) | -4.9e-05 (inactive) | 0.00473 (inactive) | 2.49% (inactive) | -0.298% (inactive)
15 | O=C(CSc1ncc(-c2ccc(F)cc2)[nH]1)N1CCCCC1 | 425 | 0% (inactive) | -11% (inactive) | 78.3 | -25.6% (inactive) | 106 | -0.331 (inactive) | -5.1e-05 (inactive) | 0.00631 (inactive) | -13% (inactive) | -71.4% (inactive)
16 | Cc1cc(-c2ccccc2)c(C#N)c(N)n1 | 331 | -6.4% (inactive) | -10.4% (inactive) | 94.7 | -11.3% (inactive) | 115 | -0.394 (inactive) | -6.4e-07 (inactive) | 0.00466 (inactive) | 18.7% (inactive) | 34.2% (inactive)
17 | CCOc1ccc(S(=O)(=O)N2CCN(C(=O)c3cccn3C)CC2)cc1 | 431 | 2% (inactive) | -7.2% (inactive) | 95.6 | -88.3% (inactive) | 105 | -0.502 (inactive) | -9e-06 (inactive) | 0.00499 (inactive) | 13.9% (inactive) | 19.3% (inactive)
18 | FC(F)(F)c1cc(-c2ccco2)nc(NCc2ccco2)n1 | 589 | 14.6% (inactive) | 28.3% (inactive) | 95.5 | -24.3% (inactive) | 94.8 | -0.194 (inactive) | -3e-05 (inactive) | 0.00472 (inactive) | 14.2% (inactive) | 13.8% (inactive)
19 | COc1ccc(N2Cc3ccccc3C2)cc1Cl | 579 | -12.3% (inactive) | -13.8% (inactive) | 84 | -2% (inactive) | 98.5 | -0.527 (inactive) | -2.4e-05 (inactive) | 0.00436 (inactive) | -31.1% (inactive) | -55.5% (inactive)
20 | COC(=O)c1ccccc1NS(=O)(=O)c1ccc(F)cc1 | 609 | 2.4% (inactive) | -3% (inactive) | 99.4 | -22.1% (inactive) | 114 | -0.523 (inactive) | -3.8e-05 (inactive) | 0.00602 (inactive) | 9.83% (inactive) | 17.7% (inactive)
21 | CN1CC=C2C(C#N)=C(N)C(C#N)(C#N)C(Cc3ccccc3)C2C1 (stereo not drawn) | 556 | 10% (inactive) | 0.5% (inactive) | 81.2 | -7.7% (inactive) | 102 | -0.507 (inactive) | -2.1e-05 (inactive) | 0.0052 (inactive) | 4.84% (inactive) | 8.81% (inactive)
22 | CCOC(=O)c1c(NC(=O)c2ccn(CC)n2)sc2c1CCCC2 | 680 | -10.9% (inactive) | -3.6% (inactive) | 97.6 | -71.6% (inactive) | 114 | -0.123 (inactive) | -1.5e-06 (inactive) | 0.00291 (inactive) | 3.28% (inactive) | -1.94% (inactive)
23 | Cn1c(=O)c(=O)n(C)c2cc(S(=O)(=O)CCC(=O)N3CCOCC3)ccc21 | 773 | 0.9% (inactive) | 22.5% (inactive) | 93 | -79.8% (inactive) | 113 | -0.569 (inactive) | -1.9e-06 (inactive) | 0.00791 (inactive) | 8.53% (inactive) | 5.94% (inactive)
24 | CCN(c1c(C)n(C)n(-c2ccccc2)c1=O)S(C)(=O)=O | 614 | 11.6% (inactive) | 3.3% (inactive) | 104 | -98.2% (inactive) | 145 | -0.58 (inactive) | -3.6e-05 (inactive) | 0.00621 (inactive) | 23.1% (inactive) | 24.6% (inactive)
25 | O=C(NCC1CCCO1)C1c2ccccc2C(=O)N1C1CCCCCC1 (stereo not drawn) | 445 | -9.2% (inactive) | -4.3% (inactive) | 101 | -38.3% (inactive) | 109 | -0.621 (inactive) | 2.7e-06 (inactive) | 0.00613 (inactive) | 11.3% (inactive) | 15.1% (inactive)
26 | O=C(O)c1ccc(-c2ccc(O)c(F)c2)cc1 | 677 | 1.3% (inactive) | 11% (inactive) | 89.9 | -11.2% (inactive) | 104 | -0.59 (inactive) | -4.3e-05 (inactive) | 0.0076 (inactive) | -3.64% (inactive) | 17.3% (inactive)
27 | CN1C(=O)C(CC(=O)N2CCN(C(c3ccccc3)c3ccccc3)CC2)N(C)C1=O (stereo not drawn) | 281 | -2.3% (inactive) | 9.8% (inactive) | 97.2 | 20.6% (inactive) | 118 | -0.288 (inactive) | 5.9e-06 (inactive) | 0.00745 (inactive) | 1.7% (inactive) | 22.8% (inactive)
28 | CCCCOCCCNC(=O)c1ccccc1OCC | 365 | 8.5% (inactive) | 0.7% (inactive) | 111 | 33.7% (inactive) | 116 | -0.317 (inactive) | -6.3e-05 (inactive) | 0.00615 (inactive) | 11.1% (inactive) | 7.39% (inactive)
